Compounds without any hit were thinned out: in the full panel of roughly 79,000, 15% have a hit. Unmarked numbers belong to inactive results. Active and inactive are the calls of the source. Rule as the data show it: active = growth inhibition above about 70%; inactive = the rest.

A short description of test [1]: NCI Yeast Anticancer Drug Screen. Data for the rad50 strain (AID 155).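 Also: 0% = growth of vehicle-only cultures of the same strain.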 The following applies: S. cerevisiae rad50 strain growth inhibition, active compounds read high. The gist of the method:
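Inhibition values express reduced yeast growth in compound-treated cultures relative to vehicle-treated controls.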

A short description of test [2]: NCI Yeast Anticancer Drug Screen. Data for the mec2-1 strain (AID 157). The settings on record: S. cerevisiae mec2-1 strain, active compounds read high. Summed up: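 Yeast mec2-1 mutant treated with compound. Readout: growth inhibition vs vehicle controls.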
Test [3] in a line: NCI Yeast Anticancer Drug Screen. Data for the sgs1 mgt1 strain (AID 161).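 Also: 0% = growth of cultures given vehicle only.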 The following applies: S. cerevisiae sgs1 mgt1 strain, active compounds read high. The gist of the method: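 Genetically altered yeast, compound exposure, growth inhibition relative to vehicle.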
The nature of test [4]: NCI Yeast Anticancer Drug Screen. Data for the cln2 rad14 strain (AID 165).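 Also: 0% = growth equal to vehicle treated cultures.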 The settings on record: S. cerevisiae cln2 rad14 strain, active compounds read high. Summed up: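 cln2 rad14 yeast strain; compound exposure; growth inhibition read vs vehicle controls.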
Test [5] in a line: NCI Yeast Anticancer Drug Screen. Data for the bub3 strain (AID 167). The settings on record: S. cerevisiae bub3 mutant strain, active compounds read high. The gist of the method: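 Steps: expose the mutant yeast strain to compound; grow alongside vehicle-treated cultures; measure growth; express inhibition against the vehicle cultures.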
Test [6] in a line: NCI Yeast Anticancer Drug Screen. Data for the mlh1 rad18 strain (AID 175). The settings on record: S. cerevisiae mlh1 rad18 strain growth inhibition, active compounds read high. The gist of the method:
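Yeast w/ defined DNA-repair lesions; compound exposure; growth vs vehicle controls → % inhibition.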

[7] abbreviates: at 5.0 µM (retest, dose inferred, filed as 0.5).
The mark [8] stands for this setting: at 50.0 µM (retest, dose inferred, filed as 5.0).

Take `COC(=O)/C=C(\C)Nc1ccc(Cc2ccc(Br)cc2)cc1`: the growth inhibition was -4% in test [1] (setting [7]); 98% (active) in test [1] (setting [8]); 97.5% (active) in test [1] (at 50.0 µM); -13% in test [2] (setting [7]); 99% (active) in test [2] (setting [8]); 96.8% (active) in test [2] (at 50.0 µM). Moreover, the growth inhibition was -8% in test [3] (setting [7]); 99% (active) in test [3] (setting [8]); 97.8% (active) in test [3] (at 50.0 µM); 0% in test [4] (setting [7]); 99% (active) in test [4] (setting [8]); 92.9% (active) in test [4] (at 50.0 µM). Also, the growth inhibition is -5% in test [5] (setting [7]); 98% (active) in test [5] (setting [8]); 94% (active) in test [5] (at 50.0 µM); -4% in test [6] (setting [7]); 99% (active) in test [6] (setting [8]); 98% (active) in test [6] (at 50.0 µM).
Consider `Cc1cc(S(=O)(=O)Nc2n[nH]c(-c3ccccn3)n2)c(S)cc1Cl`, for which the growth inhibition in test [1] (setting [7]) is -10%; in test [1] (setting [8]) it was 92% (active); in test [1] (at 50.0 µM) it was 73.8% (active); in test [2] (setting [7]), 27%; in test [2] (setting [8]) it was 84% (active); in test [2] (at 50.0 µM), 53.8%. Further, the growth inhibition in test [3] (setting [7]) was 18%; in test [3] (setting [8]), 88% (active); in test [3] (at 50.0 µM) it was 55%; in test [4] (setting [7]), -4%; in test [4] (setting [8]), 85% (active); in test [4] (at 50.0 µM), 49%. The growth inhibition in test [5] (setting [7]) was -29%; in test [5] (setting [8]), 93% (active); in test [5] (at 50.0 µM), 69.3%; in test [6] (setting [7]), 0%; in test [6] (setting [8]), 88% (active); in test [6] (at 50.0 µM), 56%.
For `CC1SC2(C(=O)Nc3ccc(Br)cc32)N(c2ccc(Cl)cc2)C1=O` (configuration not stated), the growth inhibition in test [1] (setting [7]) was 13%; in test [1] (setting [8]), 99% (active); in test [1] (at 50.0 µM) it was 50.4%; in test [2] (setting [7]) it was 2%; in test [2] (setting [8]) it was 99% (active); in test [2] (at 50.0 µM), 99.5% (active). Besides, the growth inhibition is -2% in test [3] (setting [7]); 98% (active) in test [3] (setting [8]); 56.1% in test [3] (at 50.0 µM); -3% in test [4] (setting [7]); 95% (active) in test [4] (setting [8]); 90.8% (active) in test [4] (at 50.0 µM). Also, the growth inhibition in test [5] (setting [7]) is 15%; in test [5] (setting [8]) it was 99% (active); in test [5] (at 50.0 µM), 96.9% (active); in test [6] (setting [7]), 10%; in test [6] (setting [8]), 99% (active); in test [6] (at 50.0 µM), -8.55%.
Take `CC12CCC(O)CC1=CCC1C2CCC2(C)c3nc(C#N)c(=N)n(O)c3CC12` (configuration not stated): the growth inhibition is 12% in test [1] (setting [7]); 96% (active) in test [1] (setting [8]); 98.5% (active) in test [1] (at 50.0 µM); 0% in test [2] (setting [7]); 71% (active) in test [2] (setting [8]); 98.7% (active) in test [2] (at 50.0 µM). Also, the growth inhibition in test [3] (setting [7]) was 6%; in test [3] (setting [8]), 93% (active); in test [3] (at 50.0 µM), 99.2% (active); in test [4] (setting [7]), 4%; in test [4] (setting [8]), 89% (active); in test [4] (at 50.0 µM) it was 98.5% (active). Further, the growth inhibition in test [5] (setting [7]) is 1%; in test [5] (setting [8]), 81% (active); in test [5] (at 50.0 µM), 98% (active); in test [6] (setting [7]) it was 44%; in test [6] (setting [8]) it was 85% (active); in test [6] (at 50.0 µM), 99.2% (active).
On to `CCN(CC)CCC(=O)NC1c2ccc(Cl)cc2Oc2c(C)cccc21` (configuration not stated), for which the growth inhibition in test [1] (setting [7]) was -23%; in test [1] (setting [8]), 21%; in test [1] (at 50.0 µM), 54.6%; in test [2] (setting [7]), -1%; in test [2] (setting [8]), -7%; in test [2] (at 50.0 µM), -14.2%. Besides, the growth inhibition in test [3] (setting [7]) was 2%; in test [3] (setting [8]), 19%; in test [3] (at 50.0 µM), 40.6%; in test [4] (setting [7]), 18%; in test [4] (setting [8]) it was 51%; in test [4] (at 50.0 µM) it was 15.2%. Besides, the growth inhibition is 3% in test [5] (setting [7]); 7% in test [5] (setting [8]); -30.5% in test [5] (at 50.0 µM); 8% in test [6] (setting [7]); 44% in test [6] (setting [8]); 17.6% in test [6] (at 50.0 µM).
`CCCCCCCCCCN(CCCCCCCCCC)CC(O)c1cc(-c2ccccc2)nc2ccccc12` (configuration not stated): the growth inhibition in test [1] (setting [7]) is -1%; in test [1] (setting [8]), 74% (active); in test [1] (at 50.0 µM) it was 36.2%; in test [2] (setting [7]), -2%; in test [2] (setting [8]) it was 34%; in test [2] (at 50.0 µM) it was 21.9%. The growth inhibition was -22% in test [3] (setting [7]); 93% (active) in test [3] (setting [8]); 38.8% in test [3] (at 50.0 µM); 0% in test [4] (setting [7]); 26% in test [4] (setting [8]); -18.1% in test [4] (at 50.0 µM). Also, the growth inhibition was 0% in test [5] (setting [7]); 58% in test [5] (setting [8]); 26.9% in test [5] (at 50.0 µM); 4% in test [6] (setting [7]); 57% in test [6] (setting [8]); 55% in test [6] (at 50.0 µM).
For `CC(C)/C=C1\CCC(CN2CCOCC2)C1=O` (configuration not stated), the growth inhibition in test [1] (setting [7]) is 24%; in test [1] (setting [8]), 36%; in test [1] (at 50.0 µM), 72.1% (active); in test [2] (setting [7]) it was 18%; in test [2] (setting [8]), 26%; in test [2] (at 50.0 µM) it was 28.4%. For the same compound, the growth inhibition in test [3] (setting [7]) is 22%; in test [3] (setting [8]), 44%; in test [3] (at 50.0 µM), 48.7%; in test [4] (setting [7]), 23%; in test [4] (setting [8]), 20%; in test [4] (at 50.0 µM) it was 30.9%. The growth inhibition was 17% in test [5] (setting [7]); 62% in test [5] (setting [8]); 30.6% in test [5] (at 50.0 µM); -5% in test [6] (setting [7]); 71% (active) in test [6] (setting [8]); 67.2% in test [6] (at 50.0 µM).
Turning to `Fc1ccc(CSC(=S)Nc2ccc(Br)cc2)cc1`, the growth inhibition in test [1] (setting [7]) is 9%; in test [1] (setting [8]) it was 99% (active); in test [1] (at 50.0 µM) it was 91.2% (active); in test [2] (setting [7]), 8%; in test [2] (setting [8]), 99% (active); in test [2] (at 50.0 µM) it was 90% (active). Besides, the growth inhibition in test [3] (setting [7]) is 11%; in test [3] (setting [8]), 99% (active); in test [3] (at 50.0 µM), 94.8% (active); in test [4] (setting [7]) it was -9%; in test [4] (setting [8]), 99% (active); in test [4] (at 50.0 µM), 56.2%. Also, the growth inhibition is -6% in test [5] (setting [7]); 99% (active) in test [5] (setting [8]); 71.1% (active) in test [5] (at 50.0 µM); 21% in test [6] (setting [7]); 99% (active) in test [6] (setting [8]); 95.5% (active) in test [6] (at 50.0 µM).
As to `CC(=O)Nc1ccc(N=Cc2cc(Cl)cc(Cl)c2O)cc1`, the growth inhibition is 82% (active) in test [1] (setting [7]); 99% (active) in test [1] (setting [8]); 80.2% (active) in test [1] (at 50.0 µM); 90% (active) in test [2] (setting [7]); 99% (active) in test [2] (setting [8]); 73.5% (active) in test [2] (at 50.0 µM). The growth inhibition was 97% (active) in test [3] (setting [7]); 95% (active) in test [3] (setting [8]); 89.3% (active) in test [3] (at 50.0 µM); 54% in test [4] (setting [7]); 94% (active) in test [4] (setting [8]); 53% in test [4] (at 50.0 µM). The growth inhibition was 97% (active) in test [5] (setting [7]); 97% (active) in test [5] (setting [8]); 81.7% (active) in test [5] (at 50.0 µM); 80% (active) in test [6] (setting [7]); 99% (active) in test [6] (setting [8]); 65.8% in test [6] (at 50.0 µM).

For the origin of these results see PubChem BioAssay (NCI).
